From PubChem BioAssay (NCI) come the findings set out here.

Values joined by “and” are separate entries in the source; they are usually repeats but may differ in a detail not shown here. Equal values may be shown once. Compounds without any hit were thinned out: in the full panel of roughly 83,000, 20% have a hit.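 In brief: 96-well plates, 48 h treatment, single concentration, percent growth endpoint.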 Active and inactive are the calls of the source. Rule for the calls: active = growth percent below 10; inactive = the rest.

Common to all, as to test: NCI-60 one-dose screen, 48 h (100 = growth as untreated, 0 = no growth, -100 = all killed)
What all share (settings): 10 µM unless noted

Assay [1] relates to BT-549 breast.
For assay [2], the system named is MDA-MB-435 melanoma.
Assay [3] relates to SW-620 colon.
In assay [4] the test system is MCF7 breast.
Assay [5] deals with HCT-116 colon.
Assay [6] has as its system KM12 colon.
In assay [7] the test system is HCC-2998 colon.

As for `COc1ccc(C2=NOC(CC(=O)N(CCO)CCO)C2)cc1OC1CCCC1` (stereo not drawn), the growth in assay [1] was 95.5% (inactive); in assay [2], 104% (inactive); in assay [3], 97.7% (inactive); in assay [4] it was 95.2% (inactive); in assay [5], 79.6% (inactive); in assay [6], 103% (inactive).

`O=c1cc(-c2ccc(O)cc2)oc2cc(O[C@@H]3O[C@H](CO)[C@@H](O)[C@H](O)[C@H]3O)cc(O)c12`: the growth in assay [4] is 38.3% [100 µM] (inactive) and 0.613% [100 µM] (active).

`N#CC1C(=O)N(c2ccccc2)NC12OC(=O)c1ccncc12` (stereo not drawn): the growth in assay [4] is 85.8% [20 µM] (inactive) and 87.1% [20 µM] (inactive).

Consider `O=C(O)c1cnccc1-c1cc(=O)[nH]n1-c1ccccc1`, for which the growth in assay [4] is 29.1% [100 µM] (inactive) and 3.22% [100 µM] (active).

Take `O=c1c2ncn(C3CCCCO3)c2n(-c2ccccc2)c(=S)n1-c1ccccc1` (stereo not drawn): the growth in assay [4] is 43.5% [100 µM] (inactive) and 61.3% [100 µM] (inactive).

Regarding `O=C1/C(=C/c2ccc([N+](=O)[O-])cc2)Oc2ccc(O)cc21`, the growth is 95% (inactive) in assay [2]; 25.9% (inactive) in assay [3]; 3.33% (active) in assay [4]; 9.15% (active) in assay [5]; 46% (inactive) in assay [7]; 102% (inactive) in assay [6].

With `C#CCn1c2c(c3ccccc3c1=O)C(=O)c1ccccc1-2`, the growth in assay [4] is 11.6% [100 µM] (inactive) and 10.4% [100 µM] (inactive).

With `Cc1ccc(/C=N/Nc2ccc3ccccc3n2)s1`, the growth in assay [4] was -79.9% [100 µM] (active) and -100% [100 µM] (active).

As for `O=c1[nH]c(=S)c2c(n1CCCO)CCC2`, the growth in assay [2] is 97% (inactive); in assay [3], 103% (inactive); in assay [4], 96.5% (inactive); in assay [5] it was 99.1% (inactive); in assay [7], 108% (inactive); in assay [6], 105% (inactive).

Turning to `C[C@]12CC[C@@H]3c4cc(Br)c(O)c(Br)c4CC[C@H]3[C@@H]1CC(Br)C2=O` (stereo partly drawn), the growth in assay [4] was -71.4% [100 µM] (active) and -70.2% [100 µM] (active).

Regarding `CSC1=CC(=O)c2ccccc2C1=O`, the growth in assay [2] is 89.4% (inactive); in assay [3], -55.2% (active); in assay [4], 93.2% (inactive); in assay [5], -57% (active); in assay [7], 107% (inactive); in assay [6] it was 71.9% (inactive).

With `CN(C)c1ccc(/C=C(\C#N)c2cc3ccccc3n2C)cc1`, the growth in assay [2] was -26.9% (active); in assay [3], 21% (inactive); in assay [4], 15.1% (inactive); in assay [5] it was 10.6% (inactive); in assay [7], 20.1% (inactive); in assay [6], 18.5% (inactive).

For `COc1cc2c(cc1-c1coc3cc(OCC=C(C)C)ccc3c1=O)OCO2`, in assay [4], the growth is -12% [100 µM] (active) and -54.2% [100 µM] (active).

In the case of `Cc1ccc(/C=N/Nc2cc(C)c3ccccc3n2)s1`, the growth in assay [4] is -80.7% [100 µM] (active) and -40.2% [100 µM] (active).

With `O=C1N(c2ccccc2)N=C2c3ccncc3C3=NN(c4ccccc4)C(=O)C123` (stereo not drawn), the growth in assay [4] is 28.9% [100 µM] (inactive) and -33.6% [100 µM] (active).

Turning to `C=C1C(=O)OC2/C=C(/C)C3(O)OC(C)(CC(OC(=O)C(C)C)C12)CC3OC(C)=O` (stereo not drawn), the growth in assay [4] was -83.4% [100 µM] (active).

Consider `Nc1nc(Nc2cc(F)c(Cl)c(F)c2)cc(=O)[nH]1`, for which, in assay [4], the growth is 65.9% [100 µM] (inactive) and -23.3% [100 µM] (active).

On to `CC(C)(C)c1cc(C2COC(=O)COCC(=O)OCCOCCOCCO2)cc(C(C)(C)C)c1O` (stereo not drawn), for which the growth in assay [4] is 64.9% [100 µM] (inactive) and 75.7% [100 µM] (inactive).

In the case of `COc1ccc2c3c(c(=O)n(C)c2c1OC)C=CC(C)(C)O3`, the growth in assay [4] is 4.77% [100 µM] (active) and 0.153% [100 µM] (active).

As for `COc1ccc(/C=N/NC(=O)c2cnn(CC(O)Cc3ccccc3)c2N)cc1OC1CCCC1` (stereo not drawn), the growth in assay [2] was 100% (inactive); in assay [3], 98.9% (inactive); in assay [4], 83.7% (inactive); in assay [5], 90.4% (inactive); in assay [7], 116% (inactive); in assay [6], 35.2% (inactive).

Take `CC(=O)c1cc2c(s1)C(=O)c1sccc1C2=O`: the growth in assay [4] is -67.2% [100 µM] (active) and -100% [100 µM] (active).

As for `O=c1[nH]c(=O)n(C2CC(O)C(CO)O2)cc1Br` (stereo not drawn), the growth in assay [4] was 29% [100 µM] (inactive) and -14.9% [100 µM] (active).

With `CCCCCCCCCCCCCC1=C(O)C(=O)C(CC2=C(O)C(=O)C(CCCCCCCCCCCCC)=C(O)C2=O)=C(O)C1=O`, the growth in assay [4] was 2.9% [100 µM] (active) and -79.8% [100 µM] (active).
